In the library only some 21% were active in any assay of this set; here they are far more common.
Shiga inhibitor: A qHTS for Small Molecule Inhibitors of Shiga Toxin. inhibition, % at 38.7 µM. Vero cells, Shiga toxin protein synthesis inhibition reporter. 290,000 compounds, 9.2% hits. AID 2315, 2010; in the data active = inhibition mostly above about 28%, no sharp cut-off; inactive = mostly below about 43%; note: 0% is about no effect
CHX counter: Cycloheximide Counterscreen for Small Molecule Inhibitors of Shiga Toxin; max response, %; 300,000 compounds, 12% hits; cell reporter, cycloheximide protein synthesis inhibition counterscreen; in the data active = max response mostly above about 13%, no sharp cut-off; inactive = mostly below about 14%; note: read at 38.3 µM for the half of the compounds with a filed dose; 0% is about no effect
Pf growth 96h: Primary qHTS for delayed death inhibitors of the malarial parasite plastid, 96 hour incubation | P. falciparum luciferase reporter growth, 96 h | Potency, µM (top dose mostly 28.7 µM), for the others: at the highest dose activity change, negative = inhibition, usual class: inhibitors | 320,000 compounds, 6.9% hits | AID 504834, 2011; note: potency is the fitted concentration of half-maximal effect; % is set by controls: 0 for no effect and ±100 for the full control effect
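Luminescence readout: decreased luciferase signal marks inhibited growth of reporter-expressing P. falciparum in infected red cells (2% hematocrit, 0.05% parasitemia final), exposed to compound two generations (96 h, 37 C, 5% CO2).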
Pf growth 48h: Primary qHTS for delayed death inhibitors of the malarial parasite plastid, 48 hour incubation; P. falciparum luciferase growth in erythrocytes, 48 h; Potency, µM (top dose mostly 28.7 µM), for the others: top-dose activity change, negative = inhibition, actives largely listed as inhibitors; 310,000 compounds, 5.9% hits; AID 504832, 2011; note: potency is the fitted concentration of half-maximal effect; % is set by controls: 0 for no effect and ±100 for the full control effect
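A one-generation exposure of luciferase-tagged malaria parasites in RPMI 1640/Albumax erythrocyte culture, 37 C and 5% CO2. Inhibition is inferred from decreased luminescence after adding detection reagent.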
SARS PLpro yeast: qHTS of Yeast-based Assay for SARS-CoV PLP; S. cerevisiae expressing SARS-CoV PLpro, growth rescue; Potency, µM (highest dose often 32.9 µM), inactives show top-dose activity, positive = growth rescue, usual class: activators; 330,000 compounds, 0.19% hits; calls by dose curve; note: potency is the fitted concentration of half-maximal effect; 0% is about no effect; nearly all actives have a fitted effect of over 55% in size
NS1 function inh: qHTS Assay for Inhibitors of Influenza NS1 Protein Function | Potency, µM (highest dose often 46.1 µM), without a hit: at the top dose activity, positive = more growth | 270,000 compounds, 0.4% hits; calls by dose curve; note: potency is the fitted concentration of half-maximal effect; actives are rising curves; nearly all actives have a fitted effect of over 50% in size
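Recovery from NS1-induced slow growth read by OD600 in budding yeast switched to galactose assay medium (pH 6.0, -URA) at 1:100 dilution. Compound 23 nl per well; the matching strain lacking NS1 serves as control.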
Numbers without * were called inactive; i = inactive; ? = inconclusive; nt = no result shown; [ ] = another dose, or the depositor's remark. Unless noted, calls come from the whole dose curve; as a rule, active = well fitted inhibition curve with a large enough effect; inconclusive = small, poorly fitted or top-dose-only effect, or another doubt; inactive = no such curve, though single readings can be large or run the other way.

SMILES	Shiga inhibitor	CHX counter	Pf growth 96h	Pf growth 48h	SARS PLpro yeast	NS1 function inh
CC(/C=N/NC(=O)c1cccs1)=C\c1ccccc1	144.9*	41.8*	?	0.0%	-5.1%	nt
CCCCN(Cc1nc2ccccc2c(=O)[nH]1)C(=O)c1nn(C)c(=O)c2ccccc12	nt	nt	?	-10.8%	1.8%	nt
Cc1cc(C=C2C(=O)NC(=O)NC2=O)c(C)n1-c1ccc2c(c1)OCO2	-5.2	-2.9	?	8.9%	5.7%	18.7%
CCOC(=O)N1CCC(N2Cc3cccc(C(=O)N4CCN(c5cccc(C)c5C)CC4)c3C2=O)CC1	13.8	-1.6	?	10.4µM*	-2.9%	nt
O=C1C(=O)N(CNc2ccccn2)c2ccccc21	-19.6	0.2	?	7.0%	-1.0%	3.2%
CCOC(=O)C1=C(C)N=c2s/c(=C/c3ccco3)c(=O)n2C1c1cccc(OC)c1 (configuration not stated)	32.6	20.6*	-9.4%	?	-15.6%	?
O=C(CSc1nncn1-c1ccccc1)Nc1ccc(F)cc1F	-2.4	-4.1	53.1%	21.2%	1.3%	-2.1%
O=[N+]([O-])c1nn(-c2ccc3c(c2)OCCO3)n(O)c1=NCc1ccccc1Cl	90.4*	45.8*	i	65.7%	3.8%	-5.0%
O=C(COc1ccc2ccc(=O)oc2c1)NCCCN1CCCC1=O	-5.2	-12.8	-14.9%	25.5%	-1.8%	7.2%
CCC1(C)N=C(N)Nc2nc3cc(C)c(C)cc3n21 (configuration not stated)	27.1	-1.0	?	?	1.4%	-1.5%
COc1ccc(-c2csc(NC(C)=O)n2)cc1OC	20.3	21.2*	nt	28.9%	-3.7%	-5.6%
Cc1ccc2nc(NC(=O)CSc3nc(=O)n(CCN(C)C)c4c3CCCC4)sc2c1	nt	nt	?	?	-3.9%	nt
CC(=O)NC1=NN(C(C)=O)C(C)(CS(=O)(=O)c2ccc3ccccc3c2)S1 (configuration not stated)	-5.3	-2.1	14.9%	-0.7%	-7.4%	5.2%
COc1ccc2cc(C(=O)NCc3ccco3)c(=O)oc2c1	59.7*	33.5*	13.1µM*	73.4%	1.9%	-9.5%[9.22 µM]
CN(C)Cc1c(O)ccc2[nH]cnc12	-11.3	-1.9	nt	7.1%	0.5%	?
CCOC(=O)C1(Cc2cccc(Cl)c2)CCCN(C(=O)c2cc(C)on2)C1 (configuration not stated)	59.4*	28.3*	23.4%	-20.7%	-6.1%	-30.4%
